Assay results published in PubChem BioAssay (NCATS).
Results filed as inconclusive are left out. A call without a number means that no potency is given here. Activity calls are given as the source filed them. The call rests on the fitted dose curve; in most records, active means well fitted curve in the direction sought with a large enough effect; inconclusive means small, poorly fitted or top-dose-only effect, or another doubt; inactive means no such curve, though single readings can be large; an effect the other way counts as inactive or inconclusive.

Assays:
[1] = qHTS assay to identify small molecule inhibitors of chordoma cells - UCH-2 (AID 1259356); further: potency means the concentration at half of the fitted maximal effect
[2] = qHTS assay to identify small molecule inhibitors of chordoma cells - UCH-1 (AID 1259355); further: nearly all actives have a fitted effect of over 55% in size; further: potency means the concentration at half of the fitted maximal effect; series mostly up to about 46 µM
In short: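 Luminescent ATP read-out (CellTiter-Glo, 30min at room temperature) measured viability of UCH-1 cells exposed for 48hr to test drugs at 15 concentrations, co-dosed with a five-agent combination of auranofin, camptothecin, doxorubicin, rubitecan and topotecan.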

[3] = qHTS Screen of the MIPE 4.0 Collection Against Ewings Sarcoma (TC32) (AID 1259256); further: potency means the concentration at half of the fitted maximal effect; nearly all actives have a fitted effect of over 45% in size
In short: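 Measured: ATP luminescence (CellTiter-Glo) 10 min after reagent addition, following 48 h drug treatment. Relative luciferase units converted to percent activity, with no-cell wells as full and DMSO wells as zero inhibition.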

[4] = Identifying Small Molecule Inhibitors of Pancreatic Cancer Stem Cells (A2780, Spheroid) (AID 1259357); details: Potency: A2780 spheroid viability;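 further: potency means the concentration at half of the fitted maximal effect; compound exposure lasted 48 h before the ATP luminescence read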
In short: (§1)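 Monolayer and spheroid cultures are compared. Spheroids form over 14 days in stem cell medium on hydrogel-coated low-attachment plates, then are exposed to compound for 48 h before CellTiter-Glo luminescence.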

[5] = Identifying Small Molecule Inhibitors of Pancreatic Cancer Stem Cells (Panc1, Spheroid) (AID 1259359); details: Panc1 spheroid cancer stem cell viability;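 further: potency means the concentration at half of the fitted maximal effect; compound exposure lasted 48 h before reading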
In short: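 Adherent (2D) versus sphere (3D) formats; spheres generated 14 d in SCM beforehand. Compound transferred by pin tool after 4 h, 48 h incubation, CellTiter-Glo endpoint.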

[6] = Identifying Small Molecule Inhibitors of Pancreatic Cancer Stem Cells (SN12C, Spheroid) (AID 1259360); details: Potency: SN12C spheroid viability; further: potency means the concentration at half of the fitted maximal effect
In short: as §1

[7] = Identifying Small Molecule Inhibitors of Pancreatic Cancer Stem Cells (A278, Adherent) (AID 1259361);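 further: viability read after 48 h compound exposure; nearly all actives have a fitted effect of over 35% in size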
In short: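 After a 4 h attachment period, compounds were pinned into wells and cultures held 48 h under standard incubator conditions. Viability was then measured as CellTiter-Glo luminescence following 10 min at room temperature.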

Structure (SMILES): CCCCCCCCCCCCCCCC[N+](C)(C)C
- Potency [1]: inactive

Structure (SMILES): Cc1ccc(Cl)c(O)c1
- Potency [2]: inactive
- Potency [1]: inactive

Structure (SMILES): O=C(N[C@@H](COc1ccc2[nH]c(=O)[nH]c2c1)c1ccccc1)c1cccn(Cc2ccc(F)c(F)c2)c1=O
- Potency [3]: 18700 nM (active)

Structure (SMILES): CN[C@@H](C)[C@H](O)c1ccccc1
- Potency [2]: inactive
- Potency [1]: inactive

Structure (SMILES): CCCCc1ccc(C(=O)O)nc1
- Potency [2]: inactive
- Potency [1]: inactive

Structure (SMILES): CCCN1CCC[C@H](c2cccc(O)c2)C1
- Potency [2]: inactive
- Potency [1]: inactive

Structure (SMILES): CC(=CCCC1=CCC(C2=CC(=O)OC2O)OC1O)CCC1=C(C)CCCC1(C)C (centres undefined)
- Potency [3]: 20900 nM (active)

Structure (SMILES): CCCCCCCCCC(CC)c1ccc(S(=O)(=O)O)cc1 (centres undefined)
- Potency [2]: inactive
- Potency [1]: inactive

Structure (SMILES): O=C(O)COc1ccccc1
- Potency [2]: inactive
- Potency [1]: inactive

Structure (SMILES): CC1CC(C)C(=O)C(C(O)CC2CC(=O)NC(=O)C2)C1 (centres undefined)
- Potency [4]: 3820 nM (active)
- Potency [5]: 2410 nM (active)
- Potency [6]: 1710 nM (active)

Structure (SMILES): CC(C)NC(C)Cc1ccc(I)cc1 (centres undefined)
- Potency [2]: inactive
- Potency [1]: inactive

Structure (SMILES): O=C(O)C(Cl)Cl
- Potency [2]: inactive
- Potency [1]: inactive

Structure (SMILES): C[C@]12N[C@H](Cc3ccccc31)c1ccccc12
- Potency [2]: inactive
- Potency [1]: inactive

Structure (SMILES): O=[N+]([O-])/N=C1\NCCN1Cc1ccc(Cl)nc1
- Potency [1]: inactive

Structure (SMILES): CN[C@@H]1C[C@@H](c2ccc(Cl)c(Cl)c2)c2ccccc21
- Potency [2]: inactive
- Potency [1]: inactive

Structure (SMILES): C[N+](C)(C)CC(=O)O
- Potency [2]: inactive
- Potency [1]: inactive

Structure (SMILES): CC(C)[C@]12O[C@H]1[C@@H]1O[C@]13[C@]1(O[C@H]1C[C@H]1C4=C(CC[C@@]13C)C(=O)OC4)[C@@H]2O
- Potency [5]: 23.5 nM (active)
- Potency [6]: 11.8 nM (active)
- IC50 (viability decrease) [7]: 6.6 nM (active)

Structure (SMILES): CC(=O)[O][Hg][c]1ccccc1
- Potency [2]: 7080 nM (active)
- Potency [1]: 2590 nM (active)

Structure (SMILES): CN1C2CCC1CC(OC(=O)c1cc(Cl)cc(Cl)c1)C2 (centres undefined)
- Potency [2]: inactive

Structure (SMILES): COC(=O)c1cncn1C(C)c1ccccc1 (centres undefined)
- Potency [2]: inactive
- Potency [1]: inactive

Structure (SMILES): O=C1C(I)=CC(=C(c2cc(I)c(O)c(I)c2)c2ccccc2C(=O)O)C=C1I
- Potency [2]: inactive
- Potency [1]: inactive

Structure (SMILES): c1ccc(CCCN2CCN(CCOC(c3ccccc3)c3ccccc3)CC2)cc1
- Potency [3]: 20900 nM (active)

Structure (SMILES): Cc1cc(O)ccc1Cl
- Potency [2]: inactive
- Potency [1]: inactive

Structure (SMILES): O=[N+]([O-])c1ccc([As](=O)(O)O)cc1
- Potency [2]: inactive
- Potency [1]: inactive
